Assay results published in PubChem BioAssay (Tox21).
Where “and” joins values, the source holds several entries; their conditions need not be identical. Identical values can stand only once. Inconclusive results are not listed. The source holds several records for some structures; these can differ, active in one and inactive in another. Calls of active or inactive are those of the source. Unless noted, calls come from the whole dose curve; as a rule, active = well fitted curve in the direction sought with a large enough effect in the repeat runs; inconclusive = weak or mixed curves; inactive = no such curve, though single readings can be large; an effect the other way counts as inactive or inconclusive.

Key:
[1] = qHTS assay for small molecule agonists of the p53 signaling pathway (AID 651631; calls by dose curve; note: nearly all actives have a fitted effect of over 15% in size; note: potency is the fitted concentration of half-maximal effect)
Outline: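 HCT-116 cells carrying a stable p53 response element–beta-lactamase reporter were plated, rested 5 h at 37 °C, then exposed to compound in DMSO for 16 h at 37 °C; reporter activity was read as FRET substrate fluorescence after 2 h at room temperature.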

[2] = qHTS assay for small molecules that induce genotoxicity in human embryonic kidney cells expressing luciferase-tagged ATAD5 (AID 651632); note: nearly all actives have a fitted effect of over 15% in size; note: potency is the fitted concentration of half-maximal effect
Outline: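 Quantitative HTS in HEK293T expressing luciferase-tagged ATAD5, whose levels rise upon DNA damage. Exposure ran 16 hr at 37C and 5% CO2, with luminescence read 30 min after Amplite addition at room temperature.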

[3] = qHTS assay for small molecule agonists of the p53 signaling pathway - cell viability (AID 651633; calls by dose curve; note: nearly all actives have a fitted effect of over 30% in size; note: potency is the fitted concentration of half-maximal effect)
Outline: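 Viability counter-read: CellTiter-Glo luminescence (30 min, room temperature) in the same p53RE-bla plates. These plates had been exposed to compounds for 16 h at 37 C.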

[4] = qHTS assay for small molecules that induce genotoxicity in human embryonic kidney cells expressing luciferase-tagged ATAD5 - cell viability (AID 651634; calls by dose curve; note: nearly all actives have a fitted effect of over 25% in size; note: potency is the fitted concentration of half-maximal effect)
Outline: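 After 15.5 hr incubation with compound at 37C, 5% CO2, HEK293T ATAD5-luciferase cells received CellTiter-Fluor reagent; fluorescence intensity was quantified following 30 min at 37C.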

[5] = qHTS assay for small molecule disruptors of the mitochondrial membrane potential (AID 720635); note: potency is the fitted concentration of half-maximal effect
Outline: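 Mitochondrial membrane potential tracked with Mito-MPS dye, red aggregates (ex 540/em 590 nm) against green monomers (ex 490/em 535 nm). Compound treatment 1 hr at 37C, dye 30 min in HepG2.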

[6] = qHTS assay to test for compound auto fluorescence at 590 nm (red) in HepG2 cells (AID 720674)
Outline: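 We screened compounds on adherent HepG2 cells, incubating them for an hour at 37 C in 5% CO2 before reading emission at 590 nm under 540 nm excitation; values reflect equivalence to Rose Bengal sodium fluorescence.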

[7] = qHTS assay to test for compound auto fluorescence at 535 nm (green) in HepG2 cells (AID 720675)
[8] = qHTS assay to test for compound auto fluorescence at 460 nm (blue) in HEK293 cells (AID 720678); note: potency is the fitted concentration of half-maximal effect
Outline: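 HEK293 cells (2,000 per well, medium with 10% dialyzed FBS) attached for 4-5 hr at 37C, then received compound and stood overnight at 37C, 5% CO2. Blue fluorescence was read at Ex/Em 405/460 nm and expressed relative to triamterene.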

[9] = qHTS assay to test for compound auto fluorescence at 590 nm (red) in HEK293 cells (AID 720679)
Outline: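 HEK293 cells (2,000/well, medium with 10% dialyzed FBS) attached for 4-5 hr at 37C, received 23 nL compound and were incubated overnight at 37C, 5% CO2. Red fluorescence was then read at 540/590nm Ex/Em, referenced to Rose Bengal sodium.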

[10] = qHTS assay for small molecule disruptors of the mitochondrial membrane potential - cell viability (AID 720634; calls by dose curve; note: nearly all actives have a fitted effect of over 20% in size; note: potency is the fitted concentration of half-maximal effect)
Outline: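 ATP-based luminescent viability readout (CellTiter-Glo, 30 min, room temperature) in HepG2 cells multiplexed with the m-MPI membrane potential dye; compound exposure lasted 1 hr at 37 C.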

Measured: Potency
Tags give direction and shape of the fitted curve or compound fluorescence and quenching.

CC12CCC(CC1)C(C)(C)O2
not listed: [10]
inactive: all other assays above

COc1ccc(C(Cl)=C(c2ccc(OC)cc2)c2ccc(OC)cc2)cc1
active: [5] 13.6 µM and 21.7 µM
inactive: all other assays above

CCCCC1(COC(=O)CCC(=O)O)C(=O)N(c2ccccc2)N(c2ccccc2)C1=O
inactive: all assays above

CC(=O)C(=O)O
not listed: [10]
inactive: all other assays above

CN(C)CCOC(C)(c1ccccc1)c1ccccn1 (stereo unspecified)
not listed: [5] | [10]
inactive: all other assays above

CC1(C)O[C@@H]2C[C@H]3[C@@H]4CCC5=CC(=O)C=C[C@]5(C)[C@@]4(F)[C@@H](O)C[C@]3(C)[C@]2(C(=O)CO)O1
inactive: all assays above

NC(=O)c1cccnc1
not listed: [10]
inactive: all other assays above

CN(C)C(=O)Nc1ccc(Cl)c(Cl)c1
active: [5] 29.8 µM
inactive: all other assays above

CCCCCCCC(=O)OCC(COC(=O)CCCCCCC)OC(=O)CCCCCCC
not listed: [10]
inactive: all other assays above

CCOc1ccc(NC(C)=O)cc1
inactive: all assays above

NS(=O)(=O)O
inactive: all assays above

O=C(O)CC(O)C(=O)O (stereo unspecified)
not listed: [10]
inactive: all other assays above

CS(=O)(=O)OCCCCOS(C)(=O)=O
inactive: all assays above

CCCc1cc(=O)[nH]c(=S)[nH]1
inactive: all assays above

COc1ccc2c(c1)c(CC(=O)O)c(C)n2C(=O)c1ccc(Cl)cc1
not listed: [5]
inactive: all other assays above

NS(=O)(=O)c1cc2c(cc1Cl)NCNS2(=O)=O
not listed: [10]
inactive: all other assays above

Cc1c(C(=O)O)c(O)cc2c1C(=O)c1c(O)c([C@@H]3O[C@H](CO)[C@@H](O)[C@H](O)[C@H]3O)c(O)c(O)c1C2=O
active: [4] 11.9 µM and 37.6 µM and 54.5 µM
inactive: all other assays above

O=c1[nH]cc(F)c(=O)[nH]1
active: [1] 4.22 µM and 3.57 µM and 1.57 µM | [2] 7.5 µM and 10.1 µM | [3] 1.06 µM and 991 nM
not listed: [10]
inactive: all other assays above

O=C(O)c1ccccc1
not listed: [10]
inactive: all other assays above

CCc1nc(N)nc(N)c1-c1ccc(Cl)cc1
active: [1] 8.41 µM | [3] 10.6 µM and 12.4 µM
inactive: all other assays above

OC[C@H]1O[C@H](O[C@]2(CCl)O[C@H](CCl)[C@@H](O)[C@@H]2O)[C@H](O)[C@@H](O)[C@H]1Cl
inactive: all assays above

CN(N=O)C(=O)N[C@@H]1[C@@H](O)[C@H](O)[C@@H](CO)O[C@@H]1O
inactive: all assays above

CCOC(N)=O
inactive: all assays above

Cc1cc(=O)oc2cc(O)ccc12
active: [1] 61.1 µM and 48.6 µM | [8] 11.2 µM [fluorescent] and 39.8 µM [fluorescent] and 35.5 µM [fluorescent]
not listed: [10]
inactive: all other assays above

Cc1ncc([N+](=O)[O-])n1C
not listed: [10]
inactive: all other assays above

NC(CO)(CO)CO
inactive: all assays above

CCCCNC(=O)NS(=O)(=O)c1ccc(C)cc1
inactive: all assays above

Cc1ncc([N+](=O)[O-])n1CCO
inactive: all assays above

C1CCC(C(CC2CCCCN2)C2CCCCC2)CC1 (stereo unspecified)
active: [3] 23.7 µM | [4] 26.6 µM | [5] 5.96 µM
not listed: [1] | [10]
inactive: all other assays above

Cn1c(=O)c2c(ncn2C)n(C)c1=O
not listed: [2] | [4]
inactive: all other assays above

Nc1ccc([N+](=O)[O-])cc1O
active: [4] 54.5 µM | [5] 17.2 µM
not listed: [1] | [10]
inactive: all other assays above

CNNCc1ccc(C(=O)NC(C)C)cc1
not listed: [2] | [5] | [10]
inactive: all other assays above

COc1ccc(OC(F)(F)F)cc1CN[C@H]1CCCN[C@H]1c1ccccc1
not listed: [5] | [10]
inactive: all other assays above

CCCCOC(=O)c1ccc(O)cc1
active: [5] 23.7 µM and 9.81 µM and 19.3 µM
not listed: [2] | [10]
inactive: all other assays above

Cc1cn([C@H]2C=C[C@@H](CO)O2)c(=O)[nH]c1=O
not listed: [1]
inactive: all other assays above

CC(C)C(=O)Nc1ccc([N+](=O)[O-])c(C(F)(F)F)c1
active: [10] 12.5 µM and 27.3 µM | [5] 13.3 µM and 6.29 µM and 9.69 µM
not listed: [1]
inactive: all other assays above

NC1CCCCC1
not listed: [1] | [10]
inactive: all other assays above

COc1cccc(O)c1O
active: [4] 17.9 µM
not listed: [2] | [5]
inactive: all other assays above

CN(C)C(=S)SC(=S)N(C)C
active: [5] 2.98 µM and 28 µM and 61.1 µM
inactive and 243 nM (active): [3]
not listed: [4] | [10]
inactive: all other assays above
